The whole screen tested about 1,200 compounds, of which about 30 (2%) were called active. Another 23% or so got no clear call; they are omitted. Calls follow the shape of the dose curve; as a rule, active = well fitted inhibition curve with a large enough effect; inconclusive = small, poorly fitted or top-dose-only effect; inactive = flat fitted curve, though single readings scatter. Shown is part of a subset that was picked to be rich in actives.
Target: Single-stranded DNA cytosine deaminase (Homo sapiens) (UniProt Q9GZX7)
Sequence (Q9GZX7 whole entry, looked up): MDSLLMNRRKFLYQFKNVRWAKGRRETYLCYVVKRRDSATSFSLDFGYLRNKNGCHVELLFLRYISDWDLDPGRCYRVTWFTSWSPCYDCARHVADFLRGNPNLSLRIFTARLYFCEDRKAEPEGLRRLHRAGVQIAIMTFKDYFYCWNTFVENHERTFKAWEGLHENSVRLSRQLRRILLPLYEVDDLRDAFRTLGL
Test: Confirmatory qHTS assay for inhibitors of Activation Induced Cytidine Deaminase (AID): AID signals
Conditions: recombinant AID, FRET deamination/UDG coupled fluorescence, 4 h; series mostly up to 115 µM
Procedure, shortened: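 Read 1 (AID) was measured at 540 ex/590 em after a 30 min NaOH step. The reaction was AID (1 uM, 4/3x stock) with UDG, compound at final 7.32 nM - 114 uM for 10 min, then DJC20/DJC23 substrate for 4 hr at room temperature. A UDG read at 560/665 serves as counterscreen.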
Potency is read from the fitted curve at half-maximal effect.

Potency, inactive:
CCC(=O)Oc1c(Sc2ccc(Cl)cc2)c(C)nn1-c1ccccc1
CC1CCN(S(=O)(=O)c2ccc3c(c2)c(=O)c(C(=O)NC(C)c2ccccc2)cn3C)CC1 (stereo not drawn)
Cc1cccc(CSc2ccc3nnc(CCNS(=O)(=O)c4ccccc4)n3n2)c1
Cc1ccc(C2CCN(C(=O)c3cnn(-c4cccc(Cl)c4)c3C3CCN(C(=O)OC(C)(C)C)CC3)C2)cc1 (stereo not drawn)
Cc1cccc(NC(=O)CCn2nc(-c3ccccc3)c3ccccc3c2=O)c1
CCCCCn1c(CCCNC(=O)c2cccc(C)c2)nc2ccccc21
CCOc1ccc(NC(=O)CN(C)S(=O)(=O)c2ccc3c(c2)c(=O)n(C)c(=O)n3C)cc1
Cc1ccccc1C(=O)Nc1sc2c(c1C(=O)O)CCC(C(C)(C)C)C2 (stereo not drawn)
N#C/C(=C\c1ccc(-c2ccc(Cl)c(C(=O)O)c2)o1)c1nc2ccccc2[nH]1
Cc1cccc(-n2cnc3cc(C(=O)NCc4ccccc4Cl)ccc32)c1
Cc1ccc(S(=O)(=O)Nc2nc3n(n2)C(c2ccccc2Cl)C=C(c2ccccc2)N3)cc1 (stereo not drawn)
Cc1ccc(C)c(C(=O)N2CCC(c3nc4c(nnn4Cc4ccccc4)c(=O)[nH]3)CC2)c1
O=C(CSC1=Nc2ccccc2N=C(c2ccc(F)cc2)C1)Nc1cccc(C(F)(F)F)c1
CCN(CC)C(=O)CSc1nc(-c2ccccc2F)nc2c1Cc1c(CO)cnc(C)c1O2
Nc1ccc2oc(Cc3ccc(Cl)cc3)nc2c1
CC1=C(C(=O)NCc2cccc(Cl)c2)C2(CCCCCC2)OC1=O
CCc1ccc(S(=O)(=O)c2cnc3ccc(OC)cc3c2N2CCCC(C)C2)cc1 (stereo not drawn)
CCCCSCCCNC(=O)c1cn(CC)c2ccc(S(=O)(=O)N(C)C3CCCCC3)cc2c1=O
Cc1ccc(C(=O)c2cn(Cc3cc(C)ccc3C)c3nc(C)ccc3c2=O)cc1
CCOc1ccc(CNCc2c(C(=O)O)n(Cc3ccccc3F)c3cc(OC)ccc23)cc1
CCn1nc(C)c2c(-c3ccccc3)cc(=O)n(C(C)C(=O)NCc3ccccc3OC)c21 (stereo not drawn)
Cc1ccc(Cn2cc(S(=O)(=O)c3ccc(C)cc3)c(=O)c3cc(F)c(N4CCCC4)cc32)cc1
COC(=O)c1ccc(Cl)cc1NC(=O)Nc1nnc(N(C)Cc2ccccc2)s1
Cc1cccc(N2CCN(C(=O)C3CCCN(C(=O)c4cc5sccc5n4C)C3)CC2)c1C (stereo not drawn)
COc1ccc(Nc2ncc(C(=O)Nc3cccc(OC)c3)c3ccccc23)cc1
Cc1ccccc1Nc1c(-c2ccc(N3CCOCC3)cc2)nc2ccccn12
CCCN(CCC)CCCNC(=O)c1cc2c(-c3ccc(Cl)cc3)nn(C)c2s1
CCCCN(CC)CCCNC(=O)c1cn(CC)c2ccc(S(=O)(=O)N3CCc4ccccc4C3)cc2c1=O
COc1ccc(-c2nc(CSCC(=O)N3CCN(c4cccc(C)c4C)CC3)c(C)o2)cc1OC
COc1ccc(-c2nc3c(c(SCC(=O)Nc4ccc(C(=O)O)cc4)n2)Cc2ccccc2O3)cc1
Cc1nc2nc(SCC(=O)N(C)Cc3ccccc3)nn2c(C)c1Cc1ccccc1Cl
Cc1ccc(C)c(N2CCN(C(=O)c3ccc4c(c3)N(Cc3ccc(F)cc3)C(=O)c3ccccc3S4=O)CC2)c1 (stereo not drawn)
Cc1ccc(-c2sc(C(=O)Nc3ccc(Br)cc3)cc2CC(=O)O)cc1
COc1cccc(CNC(=O)c2oc3c(c2C)-c2nn(Cc4cccc(Cl)c4)cc2CC3)c1OC
CCCCn1c(CNC(=O)C23CC4CC(CC(C4)C2)C3)nnc1SCC(=O)Nc1ccc(C)cc1
Cc1ccc(C)c(Cn2c(=O)n(CC3CCC(C(=O)N4CCOCC4)CC3)c(=O)c3sccc32)c1 (stereo not drawn)
CCc1ccc(CN(Cc2ccco2)c2cnc(S(C)(=O)=O)nc2C(=O)Nc2ccc(C)c(Cl)c2)cc1
CCOc1ccc(-c2nn(-c3ccccc3)cc2C2NC(=O)NC(C)=C2C(=O)OC(C)C)cc1 (stereo not drawn)
COc1ccc(CNCCC(c2ccccc2)c2ccc3c(c2)OCO3)cc1 (stereo not drawn)
Cc1cccc(-c2nc(CCNC(=O)COc3ccccc3)cs2)c1
O=C(NCCc1ccccc1)c1nc(-c2ccc(Cl)cc2)n2c1CCCCC2
Cc1ccc(C(=O)Nc2ccccc2C(=O)O)cc1S(=O)(=O)N1CCCCCC1
FC(F)(F)c1cccc(N2CCN(Cc3nnc(-c4ccc5c(c4)OCO5)o3)CC2)c1
Cc1cccc(N2CCN(C(=O)Cn3ncc4c3-c3cc(C)ccc3OC4)CC2C)c1 (stereo not drawn)
COc1ccc(CCNC(=O)c2c[nH]n3c(=O)c(Cc4ccccc4Cl)c(C)nc23)cc1OC
Cc1ccc(C)c(N2CCN(C(=O)c3cccn3-c3nnc(N4CCCCC4)s3)CC2)c1
COc1ccc(CN(Cc2ccco2)C(=O)COc2ccc(Cl)cc2C)cc1
O=C(Cc1ccccc1F)N1CCC(c2nc3c(nnn3Cc3cccc(Cl)c3)c(=O)[nH]2)CC1
COc1cccc(-n2c(-c3cccc(F)c3)nc3c(cnn3-c3ccc(C)cc3)c2=O)c1
COc1ccc(OC)c(NC(=O)N2CC(C)Oc3ccc(C)cc32)c1 (stereo not drawn)
N#C/C(=C\c1ccc(-c2cc(Cl)ccc2Cl)o1)C(=O)Nc1cccc2ncccc12
Cc1ccccc1NC(=O)c1ccc(N(Cc2ccccc2)S(C)(=O)=O)cc1
Cc1cccc(-n2ccnc2SCC(=O)Nc2cccc3ccccc23)c1
CCc1ccc(OCC(=O)N(Cc2ccc(C(C)C)cc2)C2CCS(=O)(=O)C2)cc1 (stereo not drawn)
CCc1ccc(-n2c(SCc3nc(-c4cc(OC)ccc4OC)no3)nnc2-c2ccccc2)cc1
Cc1ccc2nc(Cl)c3cc(C(=O)N4CCCCC4C)sc3c2c1 (stereo not drawn)
CCN(C(=O)CSc1nc(-c2ccccc2)no1)c1cccc(C)c1
CC1CCCN(C(=O)c2ccc(CSc3nc4ccncc4n3Cc3ccccc3)cc2)C1 (stereo not drawn)
CCOC(=O)C1CCN(c2nc3c(S(=O)(=O)c4ccccc4)nnn3c3ccsc23)CC1
COc1ccc(C2C=C(c3ccccc3)Nc3nc(NS(=O)(=O)c4ccccc4)nn32)cc1 (stereo not drawn)
COc1ccccc1C(=O)Oc1c(Sc2ccccc2)c(C)nn1-c1ccccc1
CCc1cnc2c(c1SCc1ccccc1C)c(=O)n(C)c(=O)n2C
CCc1ccccc1NC(=O)CN(c1ccccc1OC)S(=O)(=O)c1ccc(C)cc1
CCOC(=O)C1=C(CN2CCN(c3ccccc3F)CC2)NC(=O)NC1c1ccc(Cl)cc1 (stereo not drawn)
Cc1ccccc1CSc1nc2nc(C)c(Cc3ccccc3)c(C)n2n1
CCN(CC)CCCNC(=O)c1ccc2c(c1)sc1nc(-c3ccc(C)cc3)cn12
Cc1cccc(N2CCN(C(=O)C(C)n3nc(C)n4c(cc5occc54)c3=O)CC2)c1C (stereo not drawn)
COc1ccc(C(C)=O)cc1CSc1nc(NCCc2ccccc2)c2ccccc2n1

Potency, active:
Cc1cc(OCCCSc2nc(-c3ccc(C(C)(C)C)cc3)nc3cc(=O)[nH]n23)ccc1Cl 31.6 µM
COc1ccc(-c2coc3c2c(C)cc2oc(=O)c(CC(=O)O)c(C)c23)cc1 50.1 µM
Cc1ccc(C(=O)Nc2ccc(S(=O)(=O)O)c3cc(S(=O)(=O)O)cc(S(=O)(=O)O)c23)cc1NC(=O)c1cccc(NC(=O)Nc2cccc(C(=O)Nc3cc(C(=O)Nc4ccc(S(=O)(=O)O)c5cc(S(=O)(=O)O)cc(S(=O)(=O)O)c45)ccc3C)c2)c1 1.12 µM
C[N+](C)(CCCCCC[N+](C)(C)CCCN1C(=O)c2cccc3cccc(c23)C1=O)CCCN1C(=O)c2cccc3cccc(c23)C1=O 5.01 µM
O=C1C(SCCO)=C(SCCO)C(=O)c2ccccc21 14.1 µM
CC(=O)Nc1ccc(S(=O)(=O)Nc2nc3n(n2)C(c2ccccc2)C=C(c2ccc(Cl)cc2)N3)cc1 (stereo not drawn) 39.8 µM
COc1ccc(CCN2CCC(CNC(=O)c3cnn(-c4cccc(Cl)c4)c3C3CCN(C(=O)OC(C)(C)C)CC3)CC2)cc1 31.6 µM
O=C(CSc1nc(-c2ccc(F)cc2)nc2c1Cc1ccccc1O2)Nc1cccc(C(=O)O)c1 31.6 µM
CCN(CC)CCNC(=O)c1ccc2c(=O)n3nc(Nc4cccc(Cl)c4C)sc3nc2c1 50.1 µM
CC(=O)[C@]1(O)Cc2c(O)c3c(c(O)c2[C@@H](O[C@H]2C[C@H](N)[C@H](O)[C@H](C)O2)C1)C(=O)c1ccccc1C3=O 5.62 µM
